Calls of active or inactive are those of the source. Calls come from the whole dose curve; as a rule, active = well fitted curve in the direction sought with a large enough effect; inactive = no such curve, though single readings can be large or run the other way.
Assay: Retest of LOPAC molecules that induce DNA re-replication in SW480 adenocarcinoma cells.
Details: Hoechst DNA content imaging, 48 h; series mostly up to 45.1 µM; activity, positive = re-replication: at the top concentration
Text: NIH Molecular Libraries Probe Production Network [MLPCN] NIH Chemical Genomics Center [NCGC] MLPCN Grant: Fast Track K99 CA136555 Assay Provider: Melvin DePamphilis, NICHD, NIH Assay Overview Eukaryotic cells normally restrict genome duplication to once per cell division. When this process is aberrant, DNA re-replication occurs when cells reinitiate DNA replication before the first round of replication is complete. DNA re-replication induces the DNA damage response, arrests cell proliferation, and triggers apoptosis. The cell cycle components cyclin A, Cdt-1, Cdc6 and geminin are critical regulators of this process and their misregulation results in DNA re-replication in normal and cancer cells. To identify compounds that induce re-replication in normal cells, an image-based assay was used to measure DNA content of nuclei, as detected by the fluorescent DNA binding dye, Hoechst. Cell nuclei were imaged by a fluorescence scanning plate imager and compounds that induce DNA re-replication were identified by the increase of nuclei with elevated fluorescence intensity.
Assay Protocol Summary For screening, 250 cells in 5 uL/well were dispensed into black clear 1536-well plates (Aurora) using a solenoid-based dispenser. Following transfer of 23 nL compound or DMSO vehicle by a pin tool, the plates were incubated 48 hr at 37 C and 5% CO2. After addition of 1 uL/well Hoescht stain, the plates were incubated 40 min at 37 C, 5% CO2 and total intensity of fluorescent objects (nuclei) were enumerated by an Acumen Explorer Ex3 (TTP LabTech) fluorescence scanning plate imager (405 nm excitation, 500-530 nm emission). Keywords: NIH Roadmap, MLPCN, MLI, MLSMR, qHTS, NCGC, DNA replication, cancer
In the case of `COc1cc2c(cc1O)CC[C@@H]1[C@@H]2CC[C@]2(C)[C@@H](O)CC[C@@H]12`, the Potency is reported as 6730 nM (active).
For `CC(=O)O[C@H]1C(=O)[C@@]2(C)C([C@H](OC(=O)c3ccccc3)[C@]3(O)C[C@H](OC(=O)[C@H](O)[C@@H](NC(=O)c4ccccc4)c4ccccc4)C(C)=C1C3(C)C)[C@]1(OC(C)=O)CO[C@@H]1C[C@@H]2O` (stereo not given in full), the Potency was 169 nM (active).
For `O=c1cc(-c2ccccc2)[nH]c2nc(Cl)ccc12`, the Potency was 1690 nM (active).
In the case of `CCCCCCN(CCCCCC)C(=O)Cc1c(-c2ccc(F)cc2)[nH]c2ccccc12`, the “activity, positive = re-replication” value is reported as -26.7% (inactive).
For `C[C@@H](Oc1ccc(Oc2cnc3ccc(Cl)cc3n2)cc1)C(=O)O`, the “activity, positive = re-replication” value was -22.5% (inactive).

— PubChem BioAssay AID493165 (National Center for Advancing Translational Sciences (NCATS), 2011)
